Assay outcomes as filed in PubChem BioAssay.
RmlC RmlD mix: inhibitors of RmlC and RmlD coupled enzymes; inhibition, % at 5.5 µM; AID 1532; RmlC/RmlD coupled enzyme inhibition, 384-well mixture HTS; actives 0.39% (n = 110,000); in the data active means inhibition above about 30%, passing the limit was not always enough
YopH PTP inh: YopH (Yersinia) phosphatase inhibition; fluorescence Ex485/Em525; actives 0.16% (n = 140,000); inhibition, % (concentration not given with the values); in the data active means inhibition above about 50%
RmlCD fluor art: RmlC/RmlD fluorescence artifact, counter-screen. actives 96% (n = 360). shares compounds with RmlC RmlD mix. calls only. RmlC/RmlD assay fluorescence artifact counter-screen. AID 1696; call rule not given here;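 further: compound alone with no enzyme and no substrates present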
Large screens that a line does not name were inactive (follow-up assays come after a bar, where shown). The list is not random: actives were taken first. Their share in the collection is about 0.44%.

CC(C)(O[C@@H]1O[C@H](CO)[C@@H](O)[C@H](O)[C@H]1O)[C@H]1Cc2cc3ccc(=O)oc3cc2O1	RmlC RmlD mix 56 | RmlCD fluor art active
COc1ccc(-c2cn3cccnc3n2)cc1F	none (no result: RmlC RmlD mix)
COc1ccc(C(=O)N/N=c2\oc3ccccc3cc2C(=O)NCc2ccccc2)cc1	none (no result: RmlC RmlD mix)
CCN(Cc1ccncc1)S(=O)(=O)c1ccc(C(C)=O)cc1	none
COc1ccc2cc(C(=O)NCc3ccco3)c(=O)oc2c1	none
COC(=O)CC(=O)CSc1nc(C)cc(C)c1C#N	RmlC RmlD mix 121 | RmlCD fluor art active
Cc1ccc(N2CN(Cc3ccco3)CNC2=S)c(C)c1	none (no result: RmlC RmlD mix)
COC(CNC(=O)c1coc2nc3ccccc3nc12)OC	none (no result: RmlC RmlD mix, YopH PTP inh) | RmlCD fluor art inactive
Cc1ccccc1NC(=O)CN(C)S(=O)(=O)c1cccc2cccnc12	none
O=C(CCC(=O)N/N=C/c1ccccc1O)NCc1ccccc1	none (no result: RmlC RmlD mix)
NS(=O)(=O)c1ccc(N2N=C(c3ccccc3)CC2c2ccc(F)cc2)cc1 (centres undefined)	RmlC RmlD mix 149 | RmlCD fluor art active
CC(=O)c1ccc(NC(=S)N(C)C2CCN(C)CC2)cc1	none (no result: RmlC RmlD mix)
Cc1cc(OC(=O)c2ccco2)c2c3c(c(=O)oc2c1)CCC3	none
COc1ccc(-c2cc3nc[nH]c(=O)c3s2)cc1	RmlC RmlD mix 51 | RmlCD fluor art active
Clc1ccc(-c2cn3cccnc3n2)cc1	RmlC RmlD mix 40 | RmlCD fluor art active
C=C(C)C1Cc2cc3ccc(=O)oc3cc2O1 (centres undefined)	none (no result: RmlC RmlD mix)
Clc1ccc(-c2cn3cccnc3n2)cc1Cl	none
CCCC12C(=O)C(C)(C(c3ccccc3)=C1c1ccccc1)C1C(=O)N(c3ccc(C)cc3)C(=O)C12 (centres undefined)	none (no result: RmlC RmlD mix)
COc1cc(-c2nnc(SCC3(c4ccccc4)OCCO3)o2)cc(OC)c1OC	none
O=S(=O)(c1ccccc1)c1nc(-c2cccs2)oc1NCC1CCCO1 (centres undefined)	none
C/C(=N\OCC(=O)Nn1c(=O)[nH]c2ccccc2c1=O)c1ccccc1	none (no result: RmlC RmlD mix)
COc1ccc(-c2nc3ccccn3c2/N=C/c2ccc(OC)c(OC)c2)cc1O	none (no result: RmlC RmlD mix)
CC(C)OC(=O)CC(=O)CSc1nc2c(cc1C#N)CCCCCC2	RmlC RmlD mix active | RmlCD fluor art active
COC(=O)c1ncccc1SC	none (no result: RmlC RmlD mix)
CCN(CC)CC(=O)Nc1ccc(-c2nc3cc(NC(=O)CN(CC)CC)ccc3o2)cc1	none
COc1ccc2cc(-c3nc4ccccc4n3C)c(=O)oc2c1	RmlC RmlD mix 31 | RmlCD fluor art active
CC(=O)O[C@]1(C(C)=O)CC[C@H]2[C@@H]3C=C(Cl)C4=CC(=O)[C@@H]5C[C@@H]5[C@]4(C)[C@H]3CC[C@@]21C	none (no result: YopH PTP inh)
CC(C)OCCCn1c(=N)c(C(N)=S)cc2c(=O)n3ccccc3nc21	none
COC(=O)c1cc(=O)nc2sc(-c3cccs3)nn12	RmlC RmlD mix 39 | RmlCD fluor art active
CCOC(=O)N1CCN(C(=O)c2ccc3nc4ccc(Cl)cc4c(=O)n3c2)CC1	RmlC RmlD mix 48 | RmlCD fluor art active
O=S(=O)(c1cccc(-c2cn3cccnc3n2)c1)N1CCCCCC1	none
COc1ccc2cc(C(C)=O)c(=O)oc2c1	none (no result: RmlC RmlD mix)
CCOCC(=O)Nc1c(C(=O)Nc2ccccc2OC)oc2ccccc12	none
Cc1ccc2nc3c(cc(C(=O)NCC4CCCO4)c(=N)n3CCCOC(C)C)c(=O)n2c1 (centres undefined)	RmlC RmlD mix 126 | RmlCD fluor art active
COc1ccc(NC(=O)c2oc3ccccc3c2NC(=O)COc2ccccc2OC)c(OC)c1	RmlC RmlD mix 104 | RmlCD fluor art active
COc1ccc(-c2nc(C#N)c(NCCCN3CCOCC3)o2)cc1	none (no result: RmlC RmlD mix)
COC(=O)CN(c1ccc(F)cc1)S(=O)(=O)c1ccc2c(c1)OCCO2	none
O=S(=O)(c1cccc(-c2cn3cccnc3n2)c1)N1CCOCC1	RmlC RmlD mix 67 | RmlCD fluor art active
Cc1oc(-c2ccccc2F)nc1CSCC(=O)NCc1ccc2c(c1)OCO2	none
N#Cc1nc(-c2cccs2)oc1N1CCOCC1	none
O=c1[nH]cnc2cc(-c3ccccc3)sc12	none
Cn1c(C(=O)N2CCc3ccccc3C2)cc2c(=O)n3ccccc3nc21	RmlC RmlD mix 103 | RmlCD fluor art active
Cc1nc(NC(=O)/C=C/c2ccccc2)sc1C(=O)Nc1ccccc1Cl	RmlC RmlD mix 37 | RmlCD fluor art active
CCOC(=O)CC(=O)CSc1nc(-c2cccnc2)ccc1C#N	none (no result: RmlC RmlD mix) | RmlCD fluor art active
Cc1cc(C)n2nc(NCc3cccc(Br)c3)nc2n1	none
COc1ccc(C2CC(c3ccccc3)=NN2c2ccc(/C=N/NC(=O)c3ccncc3)cc2)cc1 (centres undefined)	none
CC(=O)c1cc2cc(O)ccc2o1	RmlC RmlD mix 136 | RmlCD fluor art active
N#Cc1nc(-c2cccs2)oc1NCCCN1CCOCC1	RmlC RmlD mix 67, YopH PTP inh 51 | RmlCD fluor art active
CC(=O)Nc1ccc(S(=O)(=O)NNC(=O)COc2cccc3ccccc23)cc1	none (no result: RmlC RmlD mix)
Brc1ccc(-c2cn3cccnc3n2)cc1	RmlC RmlD mix 45 | RmlCD fluor art active
O=C(Oc1ccc2c3c(c(=O)oc2c1)CCCC3)c1ccco1	RmlC RmlD mix 110 | RmlCD fluor art active
CCOC(=O)N1CCN(C(=O)c2ccc3nc4ccsc4c(=O)n3c2)CC1	none (no result: RmlC RmlD mix)
O=C(CC1CCCC1)Nc1ccc2c(c1)CCC2	none
CC1CN(c2oc(-c3cccs3)nc2C#N)CC(C)O1 (centres undefined)	RmlC RmlD mix 75 | RmlCD fluor art active
COC(=O)c1cc(=O)nc2sc(-c3ccc(F)cc3)nn12	none
O=C(CN1CCCC1)Nc1ccc(-c2nc3cc(NC(=O)CN4CCCC4)ccc3o2)cc1	RmlC RmlD mix 46 | RmlCD fluor art active
CCOC(=O)CNc1c(-c2ccc(F)cc2)nc2cnccn12	RmlC RmlD mix 50 | RmlCD fluor art active
COC(=O)c1cc(O)cc(OC)c1Oc1cc(C)cc(O)c1C(=O)O	none (no result: YopH PTP inh)
CC1Cc2ccccc2N1C(=O)c1cc2c(=O)n3ccccc3nc2n1C (centres undefined)	none
COc1cccc(-c2cc(C(F)(F)F)n3nc(N)nc3n2)c1	none
O=c1oc2cc(O)ccc2c2c1CCCC2	RmlC RmlD mix 126 | RmlCD fluor art active
CCOC(=O)CC(=O)CSc1nc(-c2cccnc2)cc(C)c1C#N	none
COc1ccc(-c2cc(C(F)(F)F)n3nc(N)nc3n2)cc1	RmlC RmlD mix 75 | RmlCD fluor art active
COc1cc(-c2nc3ccccn3c2/N=C/c2ccccc2)ccc1O	RmlC RmlD mix 67 | RmlCD fluor art active
CCOc1ccc(S(=O)(=O)c2c(C(=O)c3ccccc3)cnc3cc4c(cc23)OCCO4)cc1	none (no result: RmlC RmlD mix)
CC(=O)c1cc2c(O)c(O)ccc2o1	none
C=CCNC(=O)c1cccc(C(F)(F)F)c1	none
O=C(NCc1ccco1)c1cc2ccc(O)cc2oc1=O	RmlC RmlD mix 86 | RmlCD fluor art active
N#Cc1nc(-c2cccs2)oc1NCC1CCCO1 (centres undefined)	RmlC RmlD mix 107 | RmlCD fluor art active
CCOC(=O)CNc1c(-c2ccc(Cl)cc2)nc2cnccn12	none (no result: RmlC RmlD mix)
CC1(c2ccccc2)NC(=O)N(CC(=O)Nc2cccc(C#N)c2)C1=O (centres undefined)	none
O=c1oc2cc(O)ccc2c2ccccc12	none
CCC(C)c1ccc(NC(=O)COc2c(F)c(F)c(C(F)(F)F)c(F)c2F)cc1 (centres undefined)	none (no result: RmlC RmlD mix)
O=C(NCC1CCCO1)c1coc2nc3ccccc3nc12 (centres undefined)	none
